Among the data in PubChem BioAssay AID1347383 (Zoeller Lab, School of Medicine, Boston University, 2020) are outcome values, retold here.

Activity calls are given as the source filed them.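 Rule for the calls: active = cell survival after UV exposure 2 SD above solvent-only control wells at 10 µM, confirmed on one or two repeats; inactive = the rest.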

The nature of the assay: protection of CHO cells from pyrene-fatty acid UV killing, primary screen, phospholipid biosynthesis inhibitor project, ZR-82 cells, Analyticon library, screen 2 (AID 1347383).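 Note: survival reflects blocked phospholipid synthesis cutting uptake of the phototoxic fatty acid; compound and fatty acid exposure 3 h then viability read next day.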 As to conditions: ZR-82 CHO cells, CellTiter Blue, at 10 µM, peroxisome-deficient CHO-K1 variant, with DGAT-1, DGAT-2 and ACAT inhibitors.
With `O=C(/C=C/c1ccc(O)cc1)c1c(O)cc(O)cc1O`, the result was inactive. The value for `COc1cc(OC)c2c(c1Cl)OC1(C(=O)C=C(O)C=C1C)C2=O` (stereo not given) was “inactive”.

In the case of `C[C@@H]1CCC2C(C)(C)[C@H](O)CC[C@]2(C)[C@@]12Cc1c(O)cc3c(c1O2)CNC3=O` (stereo not given in full), the outcome was inactive. Consider `COC(=O)CC(O)C1OC(c2ccccc2)C(O)C1O` (stereo not given), for which the outcome was inactive. On to `CO[C@@H]1C(=O)CC[C@]2(O)CS[C@H](CC=C(C)C)[C@](C)(O)[C@@]12O`, for which the result was inactive.

Take `O=C1CC(c2ccccc2)Oc2cc(O)cc(O)c21` (stereo not given): the molecule was classed as inactive. As for `CC(C)=CCCC1(C)C=Cc2c(c(C)cc3c2[nH]c2ccccc23)O1` (stereo not given), the entry is “inactive”; as for `COc1cc(OC)c(C(O)C(C)O)cc1OC` (stereo not given), “inactive”. `C=C[C@@]1(C)CC[C@@H]([C@H](C)C(=O)CC=C(C)C)O1`: the result was inactive.

With `Cn1c(=O)c2c(ncn2C)n(C)c1=O`, the molecule was called inactive. `COc1ccc(/C=C/C(=O)O)cc1OC`: the result was inactive. `COc1ccc(Cc2nccc3cc(OC)c(OC)cc23)cc1OC`: the molecule was classed as inactive. Take `C=C1CCC2C(C)(C)C(OC(C)=O)CCC2(C)C1COc1ccc2ccc(=O)oc2c1` (stereo not given): the molecule was classed as inactive.

`C[C@H](O)c1nc2ccccc2c(=O)[nH]1`: the call was inactive. `COC(=O)c1ccccc1O[C@@H]1O[C@H](CO)[C@@H](O)[C@H](O)[C@H]1O[C@@H]1O[C@@H](C)[C@H](O)[C@@H](O)[C@H]1O`: the result was inactive. Take `O=C(c1cccc(O)c1)c1c(O)cc(O)cc1O`: the call was inactive. `CCC(C)C(=O)OC1CCCC2C=CC(C)C(CCC(O)CC(O)CC(=O)O)C21` (stereo not given): the molecule was called inactive. In the case of `C[C@@H]1O[C@@H](Oc2ccc(-c3coc4cc(O[C@@H]5O[C@@H](C)[C@H](O)[C@@H](O)[C@H]5O)ccc4c3=O)cc2)[C@H](O)[C@H](O)[C@H]1O`, the molecule was classed as inactive. As to `CCCC/C=C\CCCCCCCc1cc(=O)c2ccccc2n1C`, the outcome was inactive.

Consider `CC1CCCC[C@H]2C(=O)C=C[C@H](O)[C@@H]2CC(=O)O1` (stereo not given in full), for which the molecule was called inactive. For `CC1Cc2cc(O)c(O)cc2C(c2ccc(O)c(O)c2)C1C` (stereo not given), the outcome was inactive.

Turning to `C=C[C@]1(C)C[C@](O)([C@@H]2OC2(C)C)Oc2c1c(=O)oc1cccc(CC)c21`, the result was inactive. Turning to `C=CCc1ccc(O)c(O)c1`, the molecule was classed as inactive. With `CC(C)c1ccc2c(c1)CCC1[C@](C)(C(=O)O)CCC[C@]21C` (stereo not given in full), the molecule was classed as inactive. As for `O=C(/C=C/c1ccc(O)cc1)c1ccc(O)cc1O`, the call was inactive. For the molecule `CCC(O)c1cccc(O)c1CN` (stereo not given), the molecule was classed as inactive. For the molecule `CC(Cc1ccc(O)c(O)c1)C(C)Cc1ccc(O)c(O)c1` (stereo not given), the result was inactive. `CCC1CN2CCc3cc(OC)c(OC)cc3C2CC1CC1NCCc2cc(OC)c(OC)cc21` (stereo not given): the outcome was inactive. As for `COc1ccc2ccc(=O)oc2c1`, the entry is “inactive”; as for `C=C(C)[C@@H]1CC[C@]2(C(=O)O)CC[C@]3(C(=O)O)[C@H](CCC4[C@@]5(C)CCC(=O)C(C)(C)C5CC[C@]43C)C12` (stereo not given in full), “inactive”. The value for `CC(C)=CCC/C(C)=C/CC(O)/C(C)=C/Cc1cc(C(=O)O)ccc1O` (stereo not given) was “inactive”; that for `C=C(C=O)[C@]1(O)C[C@@]2(C)C(=CC1=O)C=C[C@H](OC(=O)/C=C/C=C/[C@H](C)CC)[C@@H]2C` was “inactive”.

`COc1c2cccc(C)c2c(C=O)c2c(COC(C)=O)coc12`: the molecule was classed as inactive.

Take `CCCCCCCCCCCCCCCCC1C(=O)OC(C)C1OC` (stereo not given): the outcome was inactive.

Consider `CC12CCC3C1C(c1c(cc(O)c(C(=O)c4ccccc4)c1O)O2)C3(C)C` (stereo not given), for which the result was inactive. In the case of `COc1ccc(CCc2cc(OC)cc(=O)o2)cc1`, the molecule was called inactive. As for `COc1cc(CC2COC(=O)C2(O)Cc2ccc(O)c(OC)c2)ccc1O` (stereo not given), the entry is “inactive”; as for `CC1(C)C(=O)C=CC2(C)C1CC(O)C1(C)C3=CCC(c4ccoc4)C3(C)CCC21` (stereo not given), “inactive”; as for `C/C=C/C=C/C(CC(=O)O)Nc1ccc(C=O)cc1` (stereo not given), “inactive”.

For the molecule `CCC(C)CC(=O)OC1C(=O)C(CO)C(OC)C(OC(C)=O)C1C(C)C` (stereo not given), the molecule was classed as inactive.
